Screen size: about 1,300 compounds; about 240 (18%) were called active. About 8% were inconclusive and are not listed. The rule behind the calls is not given here. The list is a sample of the results. Results with a measured potency or affinity are listed apart.
assay: toxicity to human hepatoma HepG2 cells – cell-based, cherry-picked samples, cytotoxicity control, dose response (AID 1159577); conditions: HepG2 cytotoxicity counterscreen, plate reader; series mostly up to 19.5 µM; activity change, negative = cytotoxicity: at the top concentration;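 note: 0% = neutral control wells and -100% = positive control wells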

Compound | activity change, negative = cytotoxicity
CCC(=O)N1CC2(C1)CN(Cc1ccc(Cl)cc1)[C@@H](CO)c1[nH]c3cc(OC)ccc3c12 | -17.8% (inactive)
C/C=C/c1ccc2c(c1)[C@H]1[C@H](CCN1S(=O)(=O)c1ccccc1C)[C@@H](CO)N2 | 2.08% (inactive)
CO[C@@H]1CN(C)C(=O)c2cc(NC(C)=O)ccc2OC[C@@H](C)N(C(=O)Cc2cccnc2)C[C@H]1C | -3.07% (inactive)
O=C(C[C@H]1C[C@@H]2c3cc(NC(=O)Nc4ccccc4)ccc3O[C@@H]2[C@H](CO)O1)NCc1ccccc1 | -19.7% (inactive)
CN(C)CC(=O)N1[C@H](CO)[C@H](c2ccc(-c3cccc(C(=O)N(C)C)c3)cc2)[C@@H]1C#N | 9.58% (inactive)
CCCN1[C@H](CO)[C@H](c2ccc(C3=CCCC3)cc2)[C@H]1CN(C(C)=O)C1CCCC1 | 4.65% (inactive)
C[C@@H]1CN([C@H](C)CO)S(=O)(=O)c2ccc(C3=CCCCC3)cc2O[C@H]1CN(C)C(=O)Cc1ccncc1 | 18% (inactive)
CCC(=O)N1[C@H](CO)[C@H](c2ccccc2)[C@@H]1CN(CC)C(=O)c1cccc(F)c1 | 6.38% (inactive)
CO[C@@H]1CN(C)C(=O)c2cc(NC(=O)C3CC3)ccc2OC[C@H](C)N(CC2CCCC2)C[C@H]1C | -23.7% (inactive)
CC(C)CNC[C@@H]1[C@@H](c2ccccc2)[C@@H](CO)N1Cc1ccc(F)cc1 | -9.73% (inactive)
CCc1sc(N2[C@@H](C#N)[C@@H](c3ccccc3-c3ccccc3)[C@@H]2CO)nc1C | -7.69% [at 21 µM] (inactive)
CN1c2ccc(C#Cc3cccnc3)cc2[C@@H]2[C@@H](CCN2C(=O)C2CCC2)[C@@H]1CO | 23.2% (inactive)
CNC[C@@H]1Oc2cc(C#Cc3cccnc3)ccc2S(=O)(=O)N([C@H](C)CO)C[C@H]1C | 6.27% (inactive)
COc1cc(CN2CC3(CCN(C(=O)c4cccnc4)CC3)c3c([nH]c4cc(OC)ccc34)[C@@H]2CO)cc(OC)c1 | -13.4% (inactive)
C[C@H](CO)N1C[C@H](C)[C@@H](CN(C)Cc2cccc(C(=O)Nc3ccccc3N)c2)OCc2ccccc2-c2c(n(C)c3ccccc23)C1=O | 2.47% (inactive)
COc1ccccc1S(=O)(=O)N(C)C[C@@H]1OCc2ccccc2-c2c(n(C)c3ccccc23)C(=O)N([C@@H](C)CO)C[C@@H]1C | -6.89% (inactive)
C[C@H](CO)N1C[C@H](C)[C@@H](CN(C)S(=O)(=O)c2cccc(F)c2)OCc2ccccc2-c2c(n(C)c3ccccc23)C1=O | 2.61% (inactive)
C[C@H](CO)N1C[C@H](C)[C@@H](CN(C)Cc2ccc(Oc3ccccc3)cc2)OCc2ccccc2-c2c(n(C)c3ccccc23)C1=O | 11.4% (inactive)
COc1cccc(CN(C)C[C@H]2OCc3ccccc3-c3c(n(C)c4ccccc34)C(=O)N([C@H](C)CO)C[C@@H]2C)c1 | -23.4% [at 21 µM] (inactive)
COc1ccccc1S(=O)(=O)N(C)C[C@H]1OCc2ccccc2-c2c(n(C)c3ccccc23)C(=O)N([C@@H](C)CO)C[C@@H]1C | 11.2% (inactive)
C[C@H]1CN([C@@H](C)CO)C(=O)c2c(c3ccccc3n2C)-c2ccccc2CO[C@@H]1CN(C)Cc1cccc(O)c1 | -19.8% [at 21 µM] (inactive)
C[C@@H]1CN([C@H](C)CO)C(=O)c2c(c3ccccc3n2C)-c2ccccc2CO[C@@H]1CN(C)Cc1cccc(F)c1 | -19.9% (inactive)

Compound | activity change, negative = cytotoxicity
C[C@H]1CN([C@@H](C)CO)C(=O)c2c(c3ccccc3n2C)-c2ccccc2CO[C@H]1CN(C)C(=O)Nc1ccc(-c2ccccc2)cc1 | 29.3% (inactive)
C[C@H](CO)N1C[C@H](C)[C@H](CN(C)S(=O)(=O)c2ccc(Cl)cc2)OCc2ccccc2-c2c(n(C)c3ccccc23)C1=O | -12.9% [at 21 µM] (inactive)
Cc1ccc(S(=O)(=O)N(C)C[C@H]2OCc3ccccc3-c3c(n(C)c4ccccc34)C(=O)N([C@H](C)CO)C[C@@H]2C)cc1 | 10.1% (inactive)
O=C(C[C@H]1C[C@H]2c3cc(NC(=O)Cc4ccncc4)ccc3O[C@H]2[C@H](CO)O1)NCc1ccccc1 | -6.36% (inactive)
COc1cccc(NC(=O)N(C)C[C@@H]2Oc3cc(C#Cc4ccccc4)ccc3S(=O)(=O)N([C@H](C)CO)C[C@@H]2C)c1 | 0.444% (inactive)
COc1ccc(S(=O)(=O)N(C)C[C@H]2Oc3ncc(-c4ccncc4)cc3C(=O)N([C@H](C)CO)C[C@@H]2C)cc1 | 2.98% [at 21 µM] (inactive)
COc1ccc(C#Cc2ccc3c(c2)O[C@@H](CN(C)C(=O)Nc2cccc(OC)c2)[C@H](C)CN([C@H](C)CO)S3(=O)=O)cc1 | -20% (inactive)
C[C@@H]1CN([C@@H](C)CO)C(=O)c2cccc(NC(=O)c3cnccn3)c2O[C@@H]1CN(C)Cc1ccc(-c2ccccc2)cc1 | -9.22% (inactive)
COc1ccc(NC(=O)N2CCC3(CC2)CN(C(=O)C2CCC2)[C@@H](CO)c2c3c3ccc(OC)cc3n2C)cc1 | 11.9% (inactive)
C[C@H](CO)N1C[C@H](C)[C@@H](CN(C)C(=O)[C@H](C)c2ccccc2)OCc2ccccc2-c2c(n(C)c3ccccc23)C1=O | 3.44% (inactive)
C[C@@H]1CN([C@@H](C)CO)C(=O)c2c(c3ccccc3n2C)-c2ccccc2CO[C@@H]1CN(C)C(=O)[C@H](C)c1ccccc1 | -14.1% (inactive)
CO[C@@H]1CN(C)C(=O)c2ccc(NC(=O)NC(C)C)cc2OC[C@@H](C)N(Cc2ccccc2)C[C@H]1C | 14.9% (inactive)
COc1cccc(NC(=O)N2[C@H](CO)[C@H](c3ccccc3)[C@H]2CNCC(C)C)c1 | -12.9% (inactive)
COc1ccc(-c2ccccc2[C@H]2[C@@H](C#N)N(C(=O)NC3CCCC3)[C@H]2CO)cc1 | -5.87% (inactive)
C[C@@H]1CN([C@@H](C)CO)C(=O)c2cc(NC(=O)C3CC3)ccc2O[C@H]1CN(C)CC1CCCCC1 | -8.49% (inactive)
C[C@H](CO)N1C[C@H](C)[C@H](CN(C)CC2CC2)Oc2ccc(NS(=O)(=O)c3ccc(Cl)cc3)cc2CC1=O | 0.335% (inactive)
C[C@@H]1CN([C@@H](C)CO)C(=O)c2cc(NC(=O)Nc3ccc(C(F)(F)F)cc3)ccc2O[C@H]1CN(C)C(=O)Nc1cccc2ccccc12 | -13.1% [at 21 µM] (inactive)
COc1ccc(NC(=O)Nc2ccc3c(c2)CC(=O)N([C@H](C)CO)C[C@H](C)[C@@H](CN(C)CC2CCCCC2)O3)cc1 | -30.7% (inactive)
C[C@@H]1CN([C@@H](C)CO)C(=O)Cc2cc(NC(=O)Nc3ccc4c(c3)OCO4)ccc2O[C@@H]1CN(C)CC1CC1 | -3.92% (inactive)
C[C@H](CO)N1C[C@H](C)[C@H](CN(C)CC2CC2)Oc2ccc(NC(=O)Nc3cccc4ccccc34)cc2CC1=O | -5.7% (inactive)
COc1ccc(C#Cc2ccc3c(c2)O[C@@H](CN(C)S(=O)(=O)c2ccccc2F)[C@@H](C)CN([C@H](C)CO)S3(=O)=O)cc1 | -9.31% (inactive)
OC[C@@H]1[C@@H](c2ccccc2)C2(CN(CC3CC3)C2)N1Cc1ccc(F)cc1 | 2.98% (inactive)

Compound | activity change, negative = cytotoxicity
COCC(=O)Nc1ccc2c(c1)C(=O)N(C)C[C@H](OC)[C@H](C)CN(Cc1cc(F)ccc1F)[C@H](C)CO2 | 10.4% (inactive)
COc1ccc(CN(C)C[C@@H]2Oc3c(NC(=O)c4ccc(-c5nccs5)cc4)cccc3C(=O)N([C@@H](C)CO)C[C@H]2C)cc1 | -15% (inactive)
COc1ccc(S(=O)(=O)Nc2cccc3c2O[C@H](CN(C)Cc2ccc(-c4ccccc4)cc2)[C@@H](C)CN([C@H](C)CO)C3=O)cc1 | -14.6% [at 21 µM] (inactive)
COc1ccc(S(=O)(=O)N(C)C[C@H]2Oc3c(NC(=O)Nc4cccc5ccccc45)cccc3C(=O)N([C@@H](C)CO)C[C@H]2C)cc1 | 6.17% (inactive)
COc1ccc(S(=O)(=O)N(C)C[C@@H]2Oc3c(NC(=O)Nc4cccc5ccccc45)cccc3C(=O)N([C@H](C)CO)C[C@@H]2C)cc1 | 23.4% (inactive)
COc1ccc(NC(=O)N(C)C[C@H]2Oc3c(NC(=O)Nc4ccccc4)cccc3C(=O)N([C@@H](C)CO)C[C@H]2C)cc1 | 3.11% (inactive)
C[C@H](CO)N1C[C@H](C)[C@@H](CN(C)Cc2ccc(-c3ccccc3)cc2)Oc2c(NC(=O)c3ccc(-c4nccs4)cc3)cccc2C1=O | -7.21% (inactive)
COc1ccc2c3c([nH]c2c1)[C@H](CO)N(Cc1ccc(F)cc1)CC31CCN(C(C)=O)CC1 | -5.36% (inactive)
CNC[C@H]1Oc2ncc(-c3ccc(OC)cc3)cc2C(=O)N([C@H](C)CO)C[C@H]1C | 22.7% (inactive)
C[C@@H]1CN([C@@H](C)CO)C(=O)c2cc(NC(=O)Nc3ccc4c(c3)OCO4)ccc2O[C@H]1CN(C)C(=O)Nc1cccc2ccccc12 | 14% (inactive)
C[C@H]1CN([C@@H](C)CO)S(=O)(=O)c2ccc(C#Cc3ccncc3)cc2O[C@H]1CN(C)S(=O)(=O)c1ccc(F)cc1 | 3.3% (inactive)
C[C@@H]1CN([C@@H](C)CO)S(=O)(=O)c2ccc(/C=C/c3ccccc3)cc2O[C@H]1CN(C)C(=O)C1CC1 | -1.84% (inactive)
COc1cccc(NC(=O)N(C)C[C@@H]2Oc3cc(C#Cc4ccc(F)cc4)ccc3S(=O)(=O)N([C@@H](C)CO)C[C@@H]2C)c1 | -5.78% (inactive)
CC(C)CC#Cc1ccc2c(c1)O[C@H](CN(C)S(=O)(=O)c1ccc(F)cc1)[C@@H](C)CN([C@@H](C)CO)S2(=O)=O | -9.19% (inactive)
COc1ccc(NC(=O)N(C)C[C@H]2Oc3cc(C#CCC(C)C)ccc3S(=O)(=O)N([C@H](C)CO)C[C@H]2C)cc1 | 1.72% (inactive)
C[C@@H]1CN([C@@H](C)CO)S(=O)(=O)c2ccc(/C=C/c3ccccc3)cc2O[C@H]1CN(C)Cc1cccnc1 | -0.832% (inactive)
COc1ccccc1S(=O)(=O)N(C)C[C@@H]1Oc2cc(C#CCC(C)C)ccc2S(=O)(=O)N([C@@H](C)CO)C[C@@H]1C | -3.02% (inactive)
COc1ccccc1S(=O)(=O)N(C)C[C@@H]1Oc2cc(C#CCC(C)C)ccc2S(=O)(=O)N([C@@H](C)CO)C[C@H]1C | -3.25% (inactive)
COc1cccc(NC(=O)N(C)C[C@@H]2Oc3cc(C#Cc4ccc(F)cc4)ccc3S(=O)(=O)N([C@H](C)CO)C[C@@H]2C)c1 | 4.81% (inactive)
CCCC(=O)N1CCC2(CC1)CN[C@@H](CO)c1[nH]c3cc(OC)ccc3c12 | 1.85% (inactive)
N#C[C@@H]1[C@H](c2ccccc2C2=CCCCC2)[C@@H](CO)N1S(=O)(=O)c1ccccc1 | -8.39% (inactive)

— PubChem BioAssay AID1159577 (Broad Institute, 2015)
